According to PubChem BioAssay:
Several values for one entry are separate records, joined by “and”; a condition that tells them apart may be missing. Equal values may be shown once. Activity calls are given as the source filed them.

Columns and labels:
[1] = biological target: Albumin (Bos taurus) (UniProt P02769); assay: bovine serum albumin binders on microarray, profiling panel, artefact control for SMM control protein annotation, biochemical, small-molecule microarray, Alexa647 label, 635/667 nm fluorescence (AID 1118); settings: BSA-A647 binding, fluorescence 635 nm, higher = more signal;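 note: score merges 667 nm emission intensity and signal-to-noise per printed compound spot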
Sequence of Albumin (Bos taurus) (P02769 whole entry, looked up): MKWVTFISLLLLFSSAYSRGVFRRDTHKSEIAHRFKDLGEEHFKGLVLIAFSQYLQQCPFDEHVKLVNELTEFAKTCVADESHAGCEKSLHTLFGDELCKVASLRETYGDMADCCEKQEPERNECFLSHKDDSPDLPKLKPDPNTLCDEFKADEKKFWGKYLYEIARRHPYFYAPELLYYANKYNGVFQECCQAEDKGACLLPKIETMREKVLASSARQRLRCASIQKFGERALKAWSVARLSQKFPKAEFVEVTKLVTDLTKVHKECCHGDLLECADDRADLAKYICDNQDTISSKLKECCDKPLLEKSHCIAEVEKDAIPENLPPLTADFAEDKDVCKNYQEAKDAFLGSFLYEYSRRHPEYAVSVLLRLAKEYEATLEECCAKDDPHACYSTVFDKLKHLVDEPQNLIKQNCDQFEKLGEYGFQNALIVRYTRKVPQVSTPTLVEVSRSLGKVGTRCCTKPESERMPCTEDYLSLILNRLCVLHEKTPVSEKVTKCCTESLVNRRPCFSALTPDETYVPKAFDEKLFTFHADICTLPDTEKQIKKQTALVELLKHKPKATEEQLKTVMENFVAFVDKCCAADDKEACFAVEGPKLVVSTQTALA

[2] = small-molecule microarray binders of probe aXIP, primary screen, biochemical, NeuroSMM set, 635/667 nm fluorescence (AID 1119); settings: higher = more signal, called active from +8 up or from −8 down;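 note: probe is the protein aXip251-270 applied at 1 µg/mL to compound-printed slides; binding of probe to printed compounds measured as 667 nm fluorescence plus signal to noise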
[3] = small-molecule binders of probe aNOTCH3, primary screen, biochemical, small-molecule microarray, 635/667 nm fluorescence (AID 1120); settings: higher = more signal;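 note: probe is a biotin-tagged antibody raised against NOTCH3 rather than NOTCH3 protein; score merges spot fluorescence near 667 nm with spot signal to noise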
[4] = small-molecule binders of probe aNOTCH2, primary screen, biochemical, small-molecule microarray, 635/667 nm fluorescence (AID 1121); settings: higher = more signal;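 note: score merges feature fluorescence read at 667 nm with its signal to noise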
[5] = biological target: Carbonic anhydrase 2 (Homo sapiens) (UniProt P00918); assay: CAII small-molecule binders, profiling panel, biochemical, small-molecule microarray, Alexa647-labelled CAII (AID 1122); settings: CAII-A647 binding fluorescence, higher = more signal
[6] = COS7 lysate on small-molecule microarray, probe aHis, 635 nm (AID 1123); settings: COS7 cell lysate, fluorescence, higher = more signal;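 note: z-score combines 667nm fluorescence intensity with signal-to-noise per printed compound spot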
[7] = compound binding in COS7 lysate, probe aLAP1, primary screen, cell lysate, small-molecule microarray (AID 1124); settings: probe aLAP1, fluorescence, higher = more signal;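 note: lysate comes from COS7 cells expressing LAP1 and is applied at 0.3 µg/mL; score merges spot fluorescence near 667 nm with signal-to-noise over triplicate slides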
[8] = tested on: Sam68 (KHDRBS1); assay: Sam68 small-molecule binders, primary screen, biochemical, small-molecule microarray, 635 nm fluorescence (AID 1125); settings: small-molecule microarray binding, higher = more signal;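 note: score merges 667 nm channel intensity with signal to noise over triplicate slides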
[9] = tested on: Chordin-like protein 2 (CHRDL2); assay: CHRDL2 small-molecule binders, primary screen, biochemical, small-molecule microarray, 635 nm fluorescence (AID 1126); settings: small-molecule microarray binding, fluorescence 635 nm; higher = more signal;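 note: printed compound slides probed with Chrdl2 protein at 4 µg/mL for 1 h at 4 C; score merges 667 nm emission intensity with signal to noise over three replicate slides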
[10] = biological target: Concanavalin-A (Canavalia ensiformis) (UniProt P02866); assay: ConA small-molecule binders, primary screen, artefact control for SMM control protein annotation, biochemical, small-molecule microarray, Alexa647 label, 635 nm (AID 1127); settings: ConA-A647 binding fluorescence, higher = more signal;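 note: z combines 667 nm emission intensity with signal-to-noise across three replicate slides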
Sequence of Concanavalin-A (Canavalia ensiformis) (P02866 whole entry, looked up): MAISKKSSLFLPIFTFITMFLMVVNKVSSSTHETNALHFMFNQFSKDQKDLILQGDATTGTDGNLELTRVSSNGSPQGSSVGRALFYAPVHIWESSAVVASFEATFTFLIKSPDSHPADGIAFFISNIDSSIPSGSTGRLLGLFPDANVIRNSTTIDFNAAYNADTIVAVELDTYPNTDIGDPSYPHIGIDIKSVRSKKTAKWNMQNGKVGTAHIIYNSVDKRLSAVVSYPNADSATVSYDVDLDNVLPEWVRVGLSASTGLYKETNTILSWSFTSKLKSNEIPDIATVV

Row | SMILES | composite z-score [1] | composite Z-score [2] | composite z-score [3] | composite z-score [4] | composite z-score [5] | composite z-score [6] | composite z-score [7] | composite z-score [8] | composite z-score [9] | composite z-score [10]
1 | C=CCN(C(=O)C(c1cccs1)N(CCOCCO)C(=O)/C=C\C(=O)O)C(C)(C)C (stereo not given) | -0.503 and -0.823 | -0.48 (inactive) and -0.0662 (inactive) | -0.387 and -0.349 | -0.148 and -0.126 | 0.847 and 0.9 | -0.851 and 0.606 | -0.957 and 0.0378 | -1.33 and -0.246 | -2.31 and -1.58 | -1.4 and -1.67
2 | C=CCN(Cc1ccccc1)C(=O)C(c1cccs1)N(C(=O)/C=C\C(=O)O)c1ccc(CCO)cc1 (stereo not given) | -0.047 and 0.278 | -0.18 (inactive) and -0.296 (inactive) | -0.532 and -0.475 | -0.213 and -0.2 | 0.824 and 0.335 | -0.577 and -0.107 | -0.0165 and -0.602 | -0.581 and -1.13 | -2.94 and -1.92 | -0.772 and -0.564
3 | C#CCCCON=C1C[C@@H](O)[C@@H](O)[C@@H]2[C@@H]3C(=O)N(C4CCCCC4)C(=O)[C@@H]3CC[C@H]12 | 0.691 | -0.393 (inactive) | -0.0006 | -0.11 | 0.508 | 0.186 | 0.806 | 0.866 | -0.133 | 1.15
4 | COC(=O)C1=C(C)N(Cc2ccccc2)[C@]23O[C@](C(=O)OC)(C(=O)N2[C@@H]1c1ccccc1)[C@H]1CCCC(=O)[C@H]13 | -0.0265 and -0.0851 | -0.138 (inactive) and -0.0964 (inactive) | 0.19 and -0.136 | -0.0116 and -0.0649 | 0.311 and -0.0597 | 0.685 and -0.0027 | 0.26 and -0.0668 | 0.174 and 0.227 | 0.228 and 0.551 | 1 and 0.279
5 | C=CCN(CCCCC)C(=O)C(c1cccs1)N(CCOCCO)C(=O)/C=C\C(=O)O (stereo not given) | -0.148 and -0.301 | -0.116 (inactive) and 0.239 (inactive) | -0.554 and -0.488 | -0.177 and -0.143 | 0.86 and 0.368 | -1.01 and -0.267 | -0.0541 and 0.235 | -0.856 and -0.0967 | -1.91 and -1.04 | -0.611 and -0.988
6 | C=CCN(C(=O)C1N(c2c(Cl)cccc2CO)C(=O)C2C(C(=O)O)C3C=CC21O3)c1ccc(OC)cc1 (stereo not given) | 0.14 and -0.586 | -0.172 (inactive) and -0.621 (inactive) | -0.786 and -0.515 | -0.46 and -0.162 | 0.376 and -0.184 | 0.016 and -0.849 | 0.137 and -0.803 | -0.608 and -1.33 | -0.702 and -2.38 | -0.494 and -1.23
7 | COC(=O)C1=C2N(Cc3ccccc3)C(C)=C(C(=O)OC)[C@@H](c3ccccc3)N2C(=O)[C@](O)(C(=O)OC)C1 | 0.514 and -0.0136 | 0.606 (inactive) and 0.656 (inactive) | 0.0349 and -0.063 | -0.171 and -0.0476 | 0.416 and -0.0902 | 0.877 and -0.0061 | -0.109 and 0.809 | 0.776 and 0.133 | 0.392 and 0.77 | 0.712 and -0.0245
8 | CC(C)[Si]1(C(C)C)OCc2cc(CCCc3cc4c(c(CCc5ccccc5)n3)[Si](C(C)C)(C(C)C)OC4)nc(CCc3ccccc3)c21 | -1.72 and -0.26 | -0.436 (inactive) and -0.38 (inactive) | -0.124 and -0.0578 | -0.125 and -0.108 | -0.139 and 0.0411 | 0.002 and 0.081 | 0.485 and 0.0666 | 0.23 and 0.716 | -0.126 and 0.424 | -1.42 and 0.124
9 | C=CCN(C(=O)C(c1cccs1)N(C(=O)/C=C\C(=O)O)c1ccc(CCO)cc1)c1ccc(OC)cc1 (stereo not given) | 0.254 and -1.1 | -0.16 (inactive) and -0.902 (inactive) | -0.299 and -0.451 | -0.164 and -0.19 | 0.89 and -0.733 | -0.416 and -1.29 | -1.17 and 0.112 | -1.79 and -2.22 | -1.65 and -3.12 | -1.33 and -2.24
10 | O=c1n(-c2ccccc2)c(=O)n2n1CC[C@@H]1C(=NOC[C@@H](O)COCc3ccco3)[C@H]3O[C@H]3[C@@H](O)[C@@H]12 | -0.73 and 0.143 | -0.014 (inactive) and 0.545 (inactive) | -0.173 and -0.268 | -0.122 and -0.174 | -0.14 and 0.0148 | -0.251 and -0.862 | -0.0025 and -0.111 | 0.623 and -0.34 | 1.31 and 0.628 | -0.331 and 0.101
11 | CC(C)=NO[C@@H](C)c1cc(-c2c(C)cc(C)cc2C)no1 | 0.0075 | 0.454 (inactive) | -0.181 | -0.181 | -0.223 | -0.177 | 0.214 | -0.228 | 0.227 | 0.154
12 | C[C@@]1([C@@H](NC(=O)Cc2ccccc2)c2ccc(-c3ccccc3)cc2)C[C@H]1C1CCCCC1 | 0.895 and 0.715 and 0.978 | 1.18 (inactive) and 0.111 (inactive) and 0.428 (inactive) | 0.767 and 1.49 and -0.137 | 0.24 and 0.797 and -0.324 | 0.426 and 0.62 and 0.464 | 0.0877 and 1.59 and 2.69 | 0.566 and 1.22 and 0.475 | 0.158 and 0.69 and 1.33 | 0.261 and -0.0345 and -0.954 | 0.956 and 0.166 and 1.12
13 | CC(CO)N1C(=O)[C@@H]2C3C(=O)OCCC=C[C@H]3OC23C=CCN(C(C)(C)C)C(=O)[C@@H]13 (stereo not given in full) | 0.231 and -0.322 | -0.734 (inactive) and 0.825 (inactive) | -0.34 and 0.037 | -0.211 and -0.14 | 0.863 and 0.837 | -0.329 and 0.395 | 0.241 and 1.27 | -0.349 and 0.36 | -1.5 and -0.54 | -2.13 and -0.887
14 | CC(C)OC(=O)C=C1C[C@@H](c2ccccc2)O[C@@H](c2ccccc2)O1 | 0.799 and 0.915 | 0.417 (inactive) and 0.224 (inactive) | 0.168 and 0.308 | -0.029 and 0.0219 | 0.749 and 0.727 | 2.74 and 1.87 | 0.809 and 0.779 | 1.33 and 1.3 | 0.0745 and 0.626 | 1.02 and 1.09
